Over roughly 33,000 sequences, “E-score (-0.5 to 0.5)” has its median near -0.035; the highest 2% begin near 0.34. The sample as a whole holds a higher share of the highest values than the screen did.
Molecular target: T1, Mot3 (UniProt P54785)
T1 sequence: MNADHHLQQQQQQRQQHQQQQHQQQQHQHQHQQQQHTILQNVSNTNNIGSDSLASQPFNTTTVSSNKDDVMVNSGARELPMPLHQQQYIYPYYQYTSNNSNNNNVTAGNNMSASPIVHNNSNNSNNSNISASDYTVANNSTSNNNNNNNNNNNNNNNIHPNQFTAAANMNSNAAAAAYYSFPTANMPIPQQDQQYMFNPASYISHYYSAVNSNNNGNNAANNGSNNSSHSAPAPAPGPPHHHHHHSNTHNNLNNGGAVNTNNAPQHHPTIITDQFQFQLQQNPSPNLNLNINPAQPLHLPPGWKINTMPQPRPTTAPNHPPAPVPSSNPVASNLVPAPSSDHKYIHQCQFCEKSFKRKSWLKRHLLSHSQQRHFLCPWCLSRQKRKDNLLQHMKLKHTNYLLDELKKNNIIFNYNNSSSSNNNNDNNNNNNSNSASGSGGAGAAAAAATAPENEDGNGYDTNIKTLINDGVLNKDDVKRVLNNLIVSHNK
Assay: PBM E-score (8-mer binding enrichment) (E-score (-0.5 to 0.5)); higher = stronger / more preferred TF binding
Conditions: protein concentration: 200 nM; construct: GST-full length
Protocol: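 Universal 'all 10-mer' protein binding microarrays (Agilent AMADID 015681) probed with GST-tagged S. cerevisiae TFs (full-length or DBD) made by in vitro transcription/translation (PURExpress), about 100-200 nM. Bound TF was detected with fluorescent anti-GST. Each ungapped 8-mer (which stands for itself and its reverse complement) is scored by the PBM enrichment score (E-score), a modified Wilcoxon-Mann-Whitney statistic from -0.5 to +0.5, computed with the Universal PBM Analysis Suite. Scale: above 0.35 generally sequence-specific binding.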

Sequence | PBM E-score
CACAGGCG | 0.277
TACCCAAA | 0.11
AAATACAA | 0.281
AAGGGTAT | -0.018
AGGATTGC | -0.0652
CGTACCAC | -0.0328
ACGTAAAC | 0.251
CAGCCTGC | -0.106
ACTTAAGG | 0.157
CTACACGC | 0.356
GACGCAAC | -0.0695
AGTGCCGC | -0.373
CATGTCGA | 0.351
GGCAGGGA | -0.158
TAAGGTGA | -0.0657
TCGGAACA | 0.056
AGTTCCGA | -0.142
AGAAAAAT | 0.133
AGAAGAAG | -0.0319
AGGTACAA | 0.363
ACGTTCTG | -0.0537
AGTCCCCA | -0.348

Sequence | PBM E-score
TACAGGTA | 0.393
TCGATAGA | -0.0212
GACAGGTA | 0.25
ATCTGAAA | -0.0689
TACTGAAA | 0.037
CTACGCTC | -0.0123
ACCGGTAT | -0.135
AATGAGCT | -0.0919
AACTTCGC | -0.0198
ACATGCGG | 0.175
CCAGGTAA | 0.238
CTAGGAAA | 0.246
AAGTTAAA | 0.219
CCATGTCG | 0.247
ATCTTGGG | -0.157
GAGCCTGC | 0.389
GCATTACC | 0.0719
ATTTAACC | 0.0628
ACGTTAAA | 0.3
GCGTGGAA | -0.104
AGCGAAGC | -0.0443
CCCAAGGA | -0.0628

Sequence | PBM E-score
AACAGGAC | 0.19
ATGCGTAA | 0.32
CACTTTTA | 0.117
CCCTGTTA | 0.12
ACCTGAAG | -0.135
TAGAGGGA | -0.0707
GGTGCCAC | -0.168
ACTGAATC | -0.0804
CTTACGCA | 0.301
AAATACAT | 0.344
AGGCACAA | 0.489
ACCTGACA | 0.105
CCGTGTCG | 0.126
GGCGTGTA | 0.383
ACTATGTA | 0.36
GCCAGGAA | 0.124
GCAGGTAA | 0.385
AAGGCATT | 0.362
CTCAGGCC | -0.129
CATGTACG | 0.239
CGAATTCG | -0.137
ACCAAGCA | -0.0877

Sequence | PBM E-score
CAAGTTGC | 0.144
GGGAAATA | 0.0874
CCTTTGAC | 0.125
AGAAGGTA | 0.347
ATGGCAAC | -0.0341
GAAGGTGC | 0.136
CAGGAACA | 0.449
CTCTACAC | 0.223
ACCGAGAC | 0.0166
CTAACTCC | -0.141
GAAAAGCC | -0.338
AAAGGTTC | 0.12
AATGTAAC | 0.218
GAGAAATC | -0.077
GGTGTGTA | 0.335
CAGGAACG | 0.466
GGCACGCA | 0.348
AGAAAAGC | -0.171
ACAGTAGT | -0.0747
ATACCTAA | 0.071
CATACACG | 0.316
AACGGTTC | -0.172
